# Data reported in PubChem BioAssay (NCI).
# Values joined by “and” are separate entries in the source; they are usually repeats but may differ in a detail not shown here. Identical values can stand only once. About 79,000 compounds went through this panel and 15% of them were active in at least one assay; those are over-represented in the sample as a whole. The source holds several records for some structures; these can differ, active in one and inactive in another. Active and inactive are the calls of the source. No stated cut-off is given here; in the data, active means growth inhibition above about 70%; inactive means the rest.
# What was measured:
# [1] = NCI Yeast Anticancer Drug Screen. Data for the rad52 strain (AID 147);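 further: 0% = growth of vehicle-treated control cultures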; settings: S. cerevisiae rad52 mutant growth inhibition, stronger effect = higher value
# In short: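 Screen used a yeast mutant impaired in DNA repair. After compound exposure, growth was measured. Values reflect inhibition compared with vehicle-treated cells.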
# [2] = NCI Yeast Anticancer Drug Screen. Data for the mgt1 strain (AID 153); settings: S. cerevisiae mgt1 mutant growth inhibition, stronger effect = higher value
# In short: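 Genetically defined yeast (mgt1) treated with compound; inhibition of growth expressed against vehicle-treated controls.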
# [3] = NCI Yeast Anticancer Drug Screen. Data for the rad50 strain (AID 155);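 further: 0% = growth of vehicle-only cultures of the same strain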; settings: S. cerevisiae rad50 strain growth inhibition, stronger effect = higher value
# In short: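 Yeast carrying a defined DNA repair defect were exposed to test compounds, and growth was compared with vehicle-treated controls to give percent inhibition.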
# [4] = NCI Yeast Anticancer Drug Screen. Data for the mec2-1 strain (AID 157); settings: S. cerevisiae mec2-1 strain, stronger effect = higher value
# In short: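 Readout is yeast growth inhibition, normalised to vehicle-treated controls, in the mec2-1 strain exposed to compound.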
# [5] = NCI Yeast Anticancer Drug Screen. Data for the rad14 strain (AID 159);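 further: 0% = growth of vehicle-treated control cultures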; settings: S. cerevisiae rad14 strain growth inhibition, stronger effect = higher value
# In short: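 Yeast cells carrying a defined DNA-repair defect were exposed to compounds, and growth inhibition was calculated relative to vehicle-treated control cultures.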
# [6] = NCI Yeast Anticancer Drug Screen. Data for the CLN2oe strain (AID 163);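 further: 0% = growth of vehicle-only control cultures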; settings: S. cerevisiae CLN2oe strain, stronger effect = higher value
# In short: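 Values reflect how much compound exposure reduced yeast growth, referenced to vehicle-exposed cells. Assay organism is a strain with a defined genetic change affecting cell-cycle control.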
# [7] = NCI Yeast Anticancer Drug Screen. Data for the cln2 rad14 strain (AID 165);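 further: 0% = growth equal to vehicle treated cultures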; settings: S. cerevisiae cln2 rad14 strain, stronger effect = higher value
# In short: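 Relative to vehicle controls, growth inhibition of compound-treated cln2 rad14 yeast was recorded.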
# [8] = NCI Yeast Anticancer Drug Screen. Data for the bub3 strain (AID 167); settings: S. cerevisiae bub3 mutant strain, stronger effect = higher value
# In short: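 Compounds were applied to a genetically altered yeast strain carrying a cell-cycle control defect. Growth inhibition was scored against vehicle-treated controls.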
# [9] = NCI Yeast Anticancer Drug Screen. Data for the wt2 strain (AID 169);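 further: 0% = growth of vehicle-treated yeast cultures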; settings: S. cerevisiae wt2 strain growth inhibition, stronger effect = higher value
# In short: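 Values express reduction in yeast growth under compound treatment, referenced to vehicle-treated cells.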
# [10] = NCI Yeast Anticancer Drug Screen. Data for the mlh1 strain (AID 171);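 further: 0% = growth of vehicle-treated control cultures of the same strain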; settings: S. cerevisiae mlh1 strain growth inhibition, stronger effect = higher value
# In short: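 Steps: expose the defined-mutant yeast strain to compound; expose a parallel culture to vehicle; measure growth; express compound effect as inhibition relative to the vehicle culture.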
# [11] = NCI Yeast Anticancer Drug Screen. Data for the sgs1 strain (AID 173);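 further: 0% = growth of vehicle-only control cultures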; settings: S. cerevisiae sgs1 mutant, stronger effect = higher value
# In short: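 Treat defined-mutant yeast with compound; measure growth; calculate inhibition relative to vehicle-treated cells.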
# [12] = NCI Yeast Anticancer Drug Screen. Data for the mlh1 rad18 strain (AID 175); settings: S. cerevisiae mlh1 rad18 strain growth inhibition, stronger effect = higher value
# In short: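 Test agents were incubated with a yeast strain of defined genotype (DNA damage repair defect). Inhibition of growth was derived by comparison with vehicle-exposed cultures.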
# [13] = NCI Yeast Anticancer Drug Screen. Data for the rad18 strain (AID 177); settings: S. cerevisiae rad18 mutant growth inhibition, stronger effect = higher value
# In short: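 A genetically defined yeast mutant impaired in DNA damage repair was treated with test compounds, then its growth was measured against cultures receiving vehicle alone.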
# [14] = NCI Yeast Anticancer Drug Screen. Data for the wt1 strain (AID 149);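 further: 0% = growth of vehicle-treated wt1 cultures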; settings: S. cerevisiae wt1 strain (SPY 50644) growth inhibition, stronger effect = higher value
# In short: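 Yeast wt1 strain exposed to compounds; growth inhibition measured relative to vehicle-treated controls.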
# [15] = NCI Yeast Anticancer Drug Screen. Data for the sgs1 mgt1 strain (AID 161);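 further: 0% = growth of cultures given vehicle only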; settings: S. cerevisiae sgs1 mgt1 strain, stronger effect = higher value
# In short: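 Compounds are added to genetically altered yeast, and growth is compared with cultures given vehicle alone to give percent inhibition.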
# [16] = at 5.0 µM (retest, dose inferred, filed as 0.5)
# [17] = at 50.0 µM (retest, dose inferred, filed as 5.0)
smiles,measurement,setting,value
O=C(CC(=O)n1nc(-c2ccccc2)c(N=Nc2ccc(Cl)cc2)c1-c1ccccc1)Nc1cccc(Cl)c1,growth inhibition,[1]; at 1.2 µM,-4% (inactive)
same,growth inhibition,[1]; at 3.7 µM,-1% (inactive)
same,growth inhibition,[1]; at 11.0 µM,1% (inactive)
same,growth inhibition,[1]; at 33.0 µM,0% (inactive)
same,growth inhibition,[1]; at 100.0 µM,0% (inactive)
same,growth inhibition,[2]; at 1.2 µM,-5% (inactive)
same,growth inhibition,[2]; at 3.7 µM,-5% (inactive)
same,growth inhibition,[2]; at 11.0 µM,-7% (inactive)
same,growth inhibition,[2]; at 33.0 µM,-4% (inactive)
same,growth inhibition,[2]; at 100.0 µM,-6% (inactive)
same,growth inhibition,[3]; at 1.2 µM,-2% (inactive)
same,growth inhibition,[3]; at 3.7 µM,1% (inactive)
same,growth inhibition,[3]; [16],7% (inactive)
same,growth inhibition,[3]; at 11.0 µM,0% (inactive)
same,growth inhibition,[3]; at 33.0 µM,2% (inactive)
same,growth inhibition,[3]; [17],-3% (inactive)
same,growth inhibition,[3]; at 50.0 µM,48.1% (inactive)
same,growth inhibition,[3]; at 100.0 µM,2% (inactive)
same,growth inhibition,[4]; at 1.2 µM,-4% (inactive)
same,growth inhibition,[4]; at 3.7 µM,-4% (inactive)
same,growth inhibition,[4]; [16],-4% (inactive)
same,growth inhibition,[4]; at 11.0 µM,-2% (inactive)
same,growth inhibition,[4]; at 33.0 µM,-3% (inactive)
same,growth inhibition,[4]; [17],-19% (inactive)
same,growth inhibition,[4]; at 50.0 µM,46% (inactive)
same,growth inhibition,[4]; at 100.0 µM,-4% (inactive)
same,growth inhibition,[5]; at 1.2 µM,-4% (inactive)
same,growth inhibition,[5]; at 3.7 µM,-3% (inactive)
same,growth inhibition,[5]; at 11.0 µM,-2% (inactive)
same,growth inhibition,[5]; at 33.0 µM,-1% (inactive)
same,growth inhibition,[5]; at 100.0 µM,1% (inactive)
same,growth inhibition,[6]; at 1.2 µM,-8% (inactive)
same,growth inhibition,[6]; at 3.7 µM,-10% (inactive)
same,growth inhibition,[6]; at 11.0 µM,-10% (inactive)
same,growth inhibition,[6]; at 33.0 µM,-11% (inactive)
same,growth inhibition,[6]; at 100.0 µM,-15% (inactive)
same,growth inhibition,[7]; [16],2% (inactive)
same,growth inhibition,[7]; [17],15% (inactive)
same,growth inhibition,[7]; at 50.0 µM,31.6% (inactive)
same,growth inhibition,[8]; at 1.2 µM,27% (inactive)
same,growth inhibition,[8]; at 3.7 µM,28% (inactive)
same,growth inhibition,[8]; [16],8% (inactive)
same,growth inhibition,[8]; at 11.0 µM,34% (inactive)
same,growth inhibition,[8]; at 33.0 µM,45% (inactive)
same,growth inhibition,[8]; [17],78% (active)
same,growth inhibition,[8]; at 50.0 µM,88.7% (active)
same,growth inhibition,[8]; at 100.0 µM,51% (inactive)
same,growth inhibition,[9]; at 1.2 µM,-3% (inactive)
same,growth inhibition,[9]; at 3.7 µM,-3% (inactive)
same,growth inhibition,[9]; at 11.0 µM,-3% (inactive)
same,growth inhibition,[9]; at 33.0 µM,-5% (inactive)
same,growth inhibition,[9]; at 100.0 µM,-5% (inactive)
same,growth inhibition,[10]; at 1.2 µM,-5% (inactive)
same,growth inhibition,[10]; at 3.7 µM,-2% (inactive)
same,growth inhibition,[10]; at 11.0 µM,-2% (inactive)
same,growth inhibition,[10]; at 33.0 µM,-4% (inactive)
same,growth inhibition,[10]; at 100.0 µM,-6% (inactive)
same,growth inhibition,[11]; at 1.2 µM,-4% (inactive)
same,growth inhibition,[11]; at 3.7 µM,-2% (inactive)
same,growth inhibition,[11]; at 11.0 µM,1% (inactive)
same,growth inhibition,[11]; at 33.0 µM,0% (inactive)
same,growth inhibition,[11]; at 100.0 µM,1% (inactive)
same,growth inhibition,[12]; [16],-5% (inactive)
same,growth inhibition,[12]; [17],17% (inactive)
same,growth inhibition,[12]; at 50.0 µM,57.1% (inactive)
same,growth inhibition,[13]; at 1.2 µM,-4% (inactive)
same,growth inhibition,[13]; at 3.7 µM,-4% (inactive)
same,growth inhibition,[13]; at 11.0 µM,-1% (inactive)
same,growth inhibition,[13]; at 33.0 µM,1% (inactive)
same,growth inhibition,[13]; at 100.0 µM,0% (inactive)
Cc1cc(N(CCOS(C)(=O)=O)CCOS(C)(=O)=O)ccc1C=Nc1ccc(-c2nc(Cc3ccccc3)sc2C)cc1,growth inhibition,[14]; at 1.2 µM,-29% (inactive)
same,growth inhibition,[14]; at 3.7 µM,-10% (inactive)
same,growth inhibition,[14]; at 11.0 µM,28% (inactive)
same,growth inhibition,[14]; at 33.0 µM,90% (active)
same,growth inhibition,[14]; at 100.0 µM,98% (active)
same,growth inhibition,[2]; at 1.2 µM,-24% (inactive)
same,growth inhibition,[2]; at 3.7 µM,4% (inactive)
same,growth inhibition,[2]; at 11.0 µM,55% (inactive)
same,growth inhibition,[2]; at 33.0 µM,90% (active)
same,growth inhibition,[2]; at 100.0 µM,98% (active)
same,growth inhibition,[3]; at 1.2 µM,12% (inactive)
same,growth inhibition,[3]; at 3.7 µM,23% (inactive)
same,growth inhibition,[3]; [16],44% (inactive) and 1% (inactive)
same,growth inhibition,[3]; at 11.0 µM,71% (active)
same,growth inhibition,[3]; at 33.0 µM,93% (active)
same,growth inhibition,[3]; [17],95% (active) and 49% (inactive)
same,growth inhibition,[3]; at 50.0 µM,52.9% (inactive)
same,growth inhibition,[3]; at 100.0 µM,97% (active)
same,growth inhibition,[4]; at 1.2 µM,-26% (inactive)
same,growth inhibition,[4]; at 3.7 µM,4% (inactive)
same,growth inhibition,[4]; [16],40% (inactive) and -3% (inactive)
same,growth inhibition,[4]; at 11.0 µM,72% (active)
same,growth inhibition,[4]; at 33.0 µM,93% (active)
same,growth inhibition,[4]; [17],97% (active) and 46% (inactive)
same,growth inhibition,[4]; at 50.0 µM,49.3% (inactive)
same,growth inhibition,[4]; at 100.0 µM,98% (active)
same,growth inhibition,[5]; at 1.2 µM,3% (inactive)
same,growth inhibition,[5]; at 3.7 µM,38% (inactive)
same,growth inhibition,[5]; at 11.0 µM,80% (active)
same,growth inhibition,[5]; at 33.0 µM,96% (active)
same,growth inhibition,[5]; at 100.0 µM,96% (active)
same,growth inhibition,[15]; [16],23% (inactive) and 3% (inactive)
same,growth inhibition,[15]; [17],-12% (inactive) and 43% (inactive)
same,growth inhibition,[15]; at 50.0 µM,85.5% (active) and 85.9% (active)
same,growth inhibition,[6]; at 1.2 µM,23% (inactive)
same,growth inhibition,[6]; at 3.7 µM,0% (inactive)
same,growth inhibition,[6]; at 11.0 µM,57% (inactive)
same,growth inhibition,[6]; at 33.0 µM,91% (active)
same,growth inhibition,[6]; at 100.0 µM,97% (active)
same,growth inhibition,[8]; at 1.2 µM,-32% (inactive)
same,growth inhibition,[8]; at 3.7 µM,-38% (inactive)
same,growth inhibition,[8]; [16],16% (inactive) and -2% (inactive)
same,growth inhibition,[8]; at 11.0 µM,25% (inactive)
same,growth inhibition,[8]; at 33.0 µM,89% (active)
same,growth inhibition,[8]; [17],-14% (inactive) and 55% (inactive)
same,growth inhibition,[8]; at 50.0 µM,84.2% (active) and 37% (inactive)
same,growth inhibition,[8]; at 100.0 µM,98% (active)
same,growth inhibition,[9]; at 1.2 µM,-12% (inactive)
same,growth inhibition,[9]; at 3.7 µM,10% (inactive)
same,growth inhibition,[9]; at 11.0 µM,48% (inactive)
same,growth inhibition,[9]; at 33.0 µM,92% (active)
same,growth inhibition,[9]; at 100.0 µM,98% (active)
same,growth inhibition,[10]; at 1.2 µM,-32% (inactive)
same,growth inhibition,[10]; at 3.7 µM,-15% (inactive)
same,growth inhibition,[10]; at 11.0 µM,46% (inactive)
same,growth inhibition,[10]; at 33.0 µM,92% (active)
same,growth inhibition,[10]; at 100.0 µM,97% (active)
same,growth inhibition,[11]; at 1.2 µM,3% (inactive)
same,growth inhibition,[11]; at 3.7 µM,15% (inactive)
same,growth inhibition,[11]; at 11.0 µM,66% (inactive)
same,growth inhibition,[11]; at 33.0 µM,94% (active)
same,growth inhibition,[11]; at 100.0 µM,98% (active)
same,growth inhibition,[12]; [16],78% (active) and -3% (inactive)
same,growth inhibition,[12]; [17],97% (active) and 43% (inactive)
same,growth inhibition,[12]; at 50.0 µM,77% (active)
same,growth inhibition,[13]; at 1.2 µM,41% (inactive)
same,growth inhibition,[13]; at 3.7 µM,73% (active)
same,growth inhibition,[13]; at 11.0 µM,90% (active)
same,growth inhibition,[13]; at 33.0 µM,94% (active)
same,growth inhibition,[13]; at 100.0 µM,98% (active)
